PubChem BioAssay (NCATS)
Values joined by “and” are separate entries in the source; they are usually repeats but may differ in a detail not shown here. Identical values can stand only once. Inconclusive results are not listed. Some compounds were tested as several samples or in several runs, with calls that do not always agree. Active and inactive are the calls of the source. Calls come from the whole dose curve; as a rule, active = well fitted curve in the direction sought with a large enough effect; inconclusive = small, poorly fitted or top-dose-only effect, or another doubt; inactive = no such curve, though single readings can be large; an effect the other way counts as inactive or inconclusive.

Legend:
[1] = system: MKL-1; experiment: qHTS assay to identify novel small-molecules to repurpose for Merkel cell carcinoma treatment (AID 1296009); conditions: MCC and control cell lines, CellTiter-Glo viability, 72 h; series mostly up to 46 µM; note: nearly all actives have a fitted effect of over 60% in size
In short: (§1)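 qHTS format: cells treated with library compounds in DMSO across 8 (NPC) or 11 (MIPE) concentrations. Readout after 72 hr at 37 degree celsius was CellTiter-Glo luminescence.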

[2] = system: MKL-2; experiment: as above; conditions: MCC and control cell lines, CellTiter-Glo viability, 72 h; series mostly up to 46 µM
In short: as §1

[3] = system: UISO; experiment: as above; conditions: MCC and control cell lines, CellTiter-Glo viability, 72 h; series mostly up to 46 µM
In short: as §1

[4] = system: WaGa; experiment: as above; conditions: MCC and control cell lines, CellTiter-Glo viability, 72 h; series mostly up to 46 µM
In short: as §1

[5] = system: C33A; experiment: Primary qHTS to identify gynecologic anti-cancer compounds using libraries of approved drugs and bioactive compounds (AID 1345084); conditions: Gynecologic cancer cell panel viability, ATPlite luminescence, 48 h; series mostly up to 57.5 µM; note: nearly all actives have a fitted effect of over 55% in size
In short: (§2)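 Five-concentration response, 48 h; readout is ATP-driven luciferase luminescence.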

[6] = system: CASKI; experiment: as above; conditions: Gynecologic cancer cell panel viability, ATPlite luminescence, 48 h; series mostly up to 57.5 µM
In short: as §2

[7] = system: Es-2; experiment: as above; conditions: Gynecologic cancer cell panel viability, ATPlite luminescence, 48 h; series mostly up to 57.5 µM
In short: as §2

[8] = system: HeLa; experiment: as above; conditions: Gynecologic cancer cell panel viability, ATPlite luminescence, 48 h; series mostly up to 57.5 µM
In short: as §2

[9] = system: Hek293T; experiment: as above; conditions: Gynecologic cancer cell panel viability, ATPlite luminescence, 48 h, control line for the selectivity index; series mostly up to 57.5 µM
In short: as §2

[10] = system: JEG-3; experiment: as above; conditions: Gynecologic cancer cell panel viability, ATPlite luminescence, 48 h; series mostly up to 57.5 µM
In short: as §2

[11] = system: OV90; experiment: as above; conditions: Gynecologic cancer cell panel viability, ATPlite luminescence, 48 h; series mostly up to 57.5 µM
In short: as §2

[12] = system: PA-1; experiment: as above; conditions: Gynecologic cancer cell panel viability, ATPlite luminescence, 48 h; series mostly up to 57.5 µM
In short: as §2

[13] = system: Tov-21-G; experiment: as above; conditions: Gynecologic cancer cell panel viability, ATPlite luminescence, 48 h; series mostly up to 57.5 µM
In short: as §2

[14] = system: Tov112D; experiment: as above; conditions: Gynecologic cancer cell panel viability, ATPlite luminescence, 48 h; series mostly up to 57.5 µM
In short: as §2

[15] = Drug repurposing screens with cells derived from glioblastoma tumor samples (AID 1345199); conditions: GBM patient neurospheres viability, ATP luminescence, 48 h; note: nearly all actives have a fitted effect of over 40% in size; for activity, negative = cell killing: % is set by controls: 0 for no effect and ±100 for the full control effect
In short: (§3)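 Four patient lines of CD133+ GBM neurospheres were screened at several concentrations; hits were retested in those lines plus three slower-growing GBM lines, using 48-hour treatment and ATP-based viability.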

[16] = system: CAOV3; experiment: Primary qHTS to identify gynecologic anti-cancer compounds using libraries of approved drugs and bioactive compounds (AID 1345084); conditions: Gynecologic cancer cell panel viability, ATPlite luminescence, 48 h; series mostly up to 57.5 µM; note: nearly all actives have a fitted effect of over 55% in size
In short: as §2

[17] = system: SKOV3; experiment: as above; conditions: Gynecologic cancer cell panel viability, ATPlite luminescence, 48 h; series mostly up to 57.5 µM
In short: as §2

[18] = system: astro; experiment: Drug repurposing screens with cells derived from glioblastoma tumor samples (AID 1345199); conditions: viability, ATP luminescence, 48 h; series mostly up to 45.9 µM; note: nearly all actives have a fitted effect of over 40% in size; for activity, negative = cell killing: % is set by controls: 0 for no effect and ±100 for the full control effect
In short: as §3

[19] = system: NIH3T3; experiment: qHTS assay to identify novel small-molecules to repurpose for Merkel cell carcinoma treatment (AID 1296009); conditions: MCC and control cell lines, CellTiter-Glo viability, 72 h; series mostly up to 44.8 µM; note: nearly all actives have a fitted effect of over 60% in size
In short: as §1

[20] = qHTS assay to identify inhibitors of the type 1 interferon - major histocompatibility complex class I in skeletal muscle: Counter screen cell viability and HiBit confirmation (AID 1347412); conditions: iHSKM muscle cells + IFN-b, HiBiT or CellTiter-Glo, 24 h; Potency: HiBiT; Viability, at 45.9 µM (top of the series); note: nearly all actives have a fitted effect of over 60% in size
In short: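 HLA-B*08:01–HiBiT knock-in immortalized human myoblasts (C25cl48) stimulated with 4.0 ng/ml human IFN-beta and dosed with compound in a 12-point 1:3 titration (top final 46 uM). After 24 hrs at 37 C, HiBiT lytic luminescence or CellTiter Glo ATP read out.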

[21] = at 45.9 µM (top of the series), tumour line B
[22] = at 45.9 µM (top of the series), tumour line D
[23] = at 46 µM (top of the series), tumour line A
[24] = at 46.1 µM (top of the series), tumour line C
[25] = at 20 µM (top of the series), tumour line C
Potency is the fitted concentration of half-maximal effect.

CC(C)(C)C(=O)Oc1ccc(S(=O)(=O)Nc2ccccc2C(=O)NCC(=O)O)cc1
inactive: Potency [1] | Potency [2] | Potency [3] | Potency [4] | Potency [5] | Potency [6] | Potency [7] | Potency [8] | Potency [9] | Potency [10] | Potency [11] | Potency [12] | Potency [13] | Potency [14] | activity, negative = cell killing [15, 21] -13.7% | activity, negative = cell killing [15, 22] -10.4% | activity, negative = cell killing [15, 23] -15.5% | activity, negative = cell killing [15, 24] -13.4%

CCOC(=O)c1ncn2c1CN(C)C(=O)c1cc(F)ccc1-2
inactive: Potency [5] | Potency [16] | Potency [6] | Potency [7] | Potency [8] | Potency [9] | Potency [10] | Potency [11] | Potency [12] | Potency [17] | Potency [13] | Potency [14] | activity, negative = cell killing [15, 21] -16% | activity, negative = cell killing [15, 22] 3.15% | activity, negative = cell killing [15, 24] 4.97% | Potency [18]

CN(C)CCC=C1c2ccccc2C=Cc2ccccc21
active: Potency ([15]; tumour line A) 14.1 µM
inactive: Potency [1] | Potency [3] | Potency [4] | Potency [5] | Potency [16] | Potency [6] | Potency [8] | Potency [9] | Potency [10] | Potency [12] | Potency [13] | activity, negative = cell killing [15, 24] 15.9%

NC(CO)C(=O)NNCc1ccc(O)c(O)c1O (stereo not drawn)
inactive: Potency [6] | Potency [7] | Potency [8] | Potency [9] | Potency [10] | Potency [11] | Potency [13] | Potency [14] | activity, negative = cell killing [15, 21] -5.28% | activity, negative = cell killing [15, 22] -22% | activity, negative = cell killing [15, 23] -18.9% | activity, negative = cell killing [15, 24] 12.3%

COC(=O)Nc1nc2ccc(C(=O)c3cccs3)cc2[nH]1
active: Potency [3] 23.5 nM | Potency [5] 1 µM | Potency [7] 0.282 µM | Potency [8] 0.158 µM | Potency [10] 0.355 µM | Potency [11] 7.08 µM | Potency [12] 0.224 µM | Potency [14] 0.316 µM

CC(C)NCC(O)c1ccc(O)c(O)c1 (stereo not drawn)
inactive: Potency [5] | Potency [6] | Potency [7] | Potency [8] | Potency [9] | Potency [10] | Potency [17] | Potency [13] | Potency [14] | activity, negative = cell killing [15, 21] -7.24% | activity, negative = cell killing [15, 22] 4.85% | activity, negative = cell killing [15, 24] 7.09% | Potency [18]
active: Potency [1] 8.41 µM | Potency [2] 7.43 µM and 18.8 µM | Potency [4] 3.32 µM and 18.8 µM

O=C1Cc2cc(CCN3CCN(c4nsc5ccccc45)CC3)c(Cl)cc2N1
15 µM (active) and inactive: Potency [3]
inactive: outcome [19] | Potency [5] | Potency [6] | Potency [7] | Potency [8] | Potency [9] | Potency [10] | Potency [11] | Potency [12] | Potency [17] | Potency [13] | Potency [14] | activity, negative = cell killing [15, 21] -28.8% | activity, negative = cell killing [15, 22] -18.4% | activity, negative = cell killing [15, 24] -28.3% and -12.6%
active: Potency [2] 11.9 µM and 14.8 µM | Potency ([15]; tumour line B) 17.8 µM | Potency ([15]; tumour line D) 12.6 µM

COc1cc2nc(N3CCN(C(=O)c4ccco4)CC3)nc(N)c2cc1OC
active: Potency [1] 29.6 µM | Potency [2] 16.6 µM | Potency [4] 20.9 µM
inactive: Potency [5] | Potency [6] | Potency [8] | Potency [14]

CC#C[C@]1(O)CC[C@H]2[C@@H]3CCC4=CC(=O)CCC4=C3[C@@H](c3ccc(N(C)C)cc3)C[C@@]21C
active: Potency [2] 21.1 µM and 93.5 nM | Potency [3] 2960 nM
inactive: Potency [5] | Potency [6] | Potency [7] | Potency [9] | Potency [10] | Potency [11] | Potency [12] | Potency [17] | Potency [13] | Potency [14]
inactive and 105 nM (active): Potency [1]

CC1(CN2CCC(n3c(=O)[nH]c4ccccc43)CC2)OCc2ccccc2-n2cccc21 (stereo not drawn)
inactive: Potency [1] | Potency [2] | Potency [3] | Potency [4] | Potency [5] | Potency [6] | Potency [7] | Potency [8] | Potency [9] | Potency [10] | Potency [12] | Potency [17] | Potency [13] | Potency [14]

CCCNCC(O)COc1ccccc1C(=O)CCc1ccccc1 (stereo not drawn)
inactive: Potency [1] | Potency [2] | Potency [3] | Potency [4] | Potency [5] | Potency [6] | Potency [7] | Potency [8] | Potency [9] | Potency [10] | Potency [12] | Potency [13] | Potency [14] | activity, negative = cell killing [15, 24] 27.1% | Potency [18]
active: Potency ([15]; tumour line A) 7.08 µM

Cc1cn([C@H]2C[C@H](N=[N+]=[N-])[C@@H](CO)O2)c(=O)[nH]c1=O
inactive: Potency [5] | Potency [16] | Potency [7] | Potency [8] | Potency [9] | Potency [10] | Potency [11] | Potency [17] | Potency [13] | Potency [14] | activity, negative = cell killing [15, 21] -5.14% and -10.6% | activity, negative = cell killing [15, 22] -11% and -22.6% | activity, negative = cell killing [15, 24] -8.55% and -21.3% | Potency [18]

O=C1c2c(O)ccc(O)c2C(=O)c2c(NCCNCCO)ccc(NCCNCCO)c21
inactive: activity, negative = cell killing [15, 25] -23.1%
active: Potency [1] 105 nM and 6 nM | Potency [2] 0.006 µM | Potency [3] 526 nM and 668 nM | Potency [4] 74.3 nM and 4.7 nM | Potency [5] 2.51 µM | Potency [6] 2.82 µM | Potency [8] 15.8 µM | Potency [9] 10 µM | Potency [10] 11.2 µM | Potency [11] 28.2 µM | Potency [13] 28.2 µM | Potency ([15]; tumour line A) 3.98 µM | Potency ([15]; tumour line B) 8.91 µM | Potency ([15]; tumour line D) 5.62 µM | Potency [20] 1.76 µM

CN(C)CCCN1c2ccccc2CCc2ccc(Cl)cc21
inactive: Potency [1] | Potency [5] | Potency [8] | Potency [10] | Potency [12] | Potency [13] | activity, negative = cell killing [15, 24] -8.66%
active: Potency [2] 18.7 µM | Potency [4] 18.7 µM | Potency ([15]; tumour line A) 5.01 µM | Potency ([15]; tumour line B) 20 µM | Potency ([15]; tumour line D) 12.6 µM

Nc1nc2c(ncn2COC(CO)CO)c(=O)[nH]1
inactive and 18.7 µM (active): Potency [3]
inactive: Potency [1] | Potency [4] | Potency [5] | Potency [6] | Potency [7] | Potency [8] | Potency [9] | Potency [10] | Potency [11] | Potency [12] | Potency [17] | Potency [13] | Potency [14] | activity, negative = cell killing [15, 25] -13.4% | activity, negative = cell killing ([15]; at 21.2 µM (top of the series), tumour line B) -13.7% | activity, negative = cell killing ([15]; at 21.2 µM (top of the series), tumour line D) -24.4% | Potency [18]
inactive and 7.43 µM (active): Potency [2]
